{"source": "PubChem BioAssay", "note": "Active and inactive are the calls of the source. No rule for the calls is given here.", "data": [{"system": "Botulinum neurotoxin type F light chain protease (Clostridium botulinum)", "test": "Botulinum neurotoxin type F light chain protease inhibition, multiplex microsphere flow cytometry, validation set (AID 588459)", "conditions": "multiplex microsphere protease substrate cleavage assay, at 10 µM, stronger effect = higher value", "values": [{"smiles": "CC(CCc1ccccc1)NC(C)C(O)c1ccc(O)cc1", "note": "(centres undefined)", "inhibition": "-3.5% (inactive)"}, {"smiles": "NCCc1ccc(O)cc1", "inhibition": "5.4% (inactive)"}, {"smiles": "NC12CC3CC(CC(C3)C1)C2", "inhibition": "-1.1% (inactive)"}, {"smiles": "CC/C(=C\\C=C\\[C@@H]1C=C[C@@H]2CCC[C@H]2[C@@H]1C(=O)c1ccc[nH]1)[C@@H]1O[C@@H]([C@@H](C)C(=O)O)CC[C@@H]1C", "inhibition": "1.9% (inactive)"}, {"smiles": "Cc1c2ccncc2c(C)c2c1[nH]c1ccccc12", "inhibition": "2.4% (inactive)"}, {"smiles": "CCC(COC(=O)c1cc(OC)c(OC)c(OC)c1)(c1ccccc1)N(C)C", "note": "(centres undefined)", "inhibition": "-3.5% (inactive)"}, {"smiles": "Clc1ccc(COC(Cn2ccnc2)c2ccc(Cl)cc2Cl)c(Cl)c1", "note": "(centres undefined)", "inhibition": "0.4% (inactive)"}, {"smiles": "COc1cc(/C=C2\\C(=O)NC(=O)N(c3ccccc3)C2=O)c([N+](=O)[O-])cc1OC", "inhibition": "-4.1% (inactive)"}, {"smiles": "Nc1ccc([As](=O)(O)O)cc1", "inhibition": "-3.5% (inactive)"}, {"smiles": "O=C1CSC2N1CCNC21CCCCC1", "note": "(centres undefined)", "inhibition": "-1% (inactive)"}, {"smiles": "CC(=O)Nc1cc([As](=O)(O)O)ccc1O", "inhibition": "1% (inactive)"}, {"smiles": "C[C@]12CCC(=O)C(O)=C1CC[C@@H]1[C@@H]2CC[C@]2(C)C(=O)CC[C@@H]12", "inhibition": "0.8% (inactive)"}, {"smiles": "c1cc(-c2ccncc2)ccn1", "inhibition": "0.7% (inactive)"}, {"smiles": "Cn1c(=O)c2[nH]cnc2n(C)c1=O", "inhibition": "2.7% (inactive)"}, {"smiles": "C[C@]12CCC(=O)C=C1CC[C@@H]1[C@@H]2C(=O)C[C@]2(C)C(=O)CC[C@@H]12", "inhibition": "-1.7% (inactive)"}, {"smiles": "CC(=O)OCC(=O)[C@@]12OC(C)(C)O[C@@H]1C[C@H]1[C@@H]3C[C@H](F)C4=CC(=O)C=C[C@]4(C)[C@@]3(F)[C@@H](O)C[C@@]12C", "inhibition": "-3.5% (inactive)"}, {"smiles": "CN1[C@@H]2CC[C@H]1CC(OC(=O)C1C=Nc3ccccc31)C2", "note": "(some centres undefined)", "inhibition": "1.4% (inactive)"}, {"smiles": "CCCC(=O)OCC[N+](C)(C)C", "inhibition": "-3.8% (inactive)"}, {"smiles": "CC12CCC3C(CC=C4CC5(CCC43C)OCCO5)C1CCC2=O", "note": "(centres undefined)", "inhibition": "4.6% (inactive)"}, {"smiles": "CC(N=C(NC#N)Nc1ccncc1)C(C)(C)C", "note": "(centres undefined)", "inhibition": "0.4% (inactive)"}, {"smiles": "CN1CCN2c3ccccc3Cc3ccccc3C2C1", "note": "(centres undefined)", "inhibition": "0.3% (inactive)"}, {"smiles": "Cc1nc2ccccc2c(=O)n1-c1ccc(C(=O)O)cc1", "inhibition": "0.9% (inactive)"}, {"smiles": "Cc1cc(NS(=O)(=O)c2ccc(N)cc2)no1", "inhibition": "0% (inactive)"}, {"smiles": "c1ccc2c(c1)OCC(C1=NCCN1)O2", "note": "(centres undefined)", "inhibition": "-2.1% (inactive)"}, {"smiles": "C[C@]12CC[C@@H]3c4ccc(O)c(O)c4CC[C@H]3[C@@H]1CC[C@@H]2O", "inhibition": "0.2% (inactive)"}, {"smiles": "NCC(O)c1ccc(O)cc1", "note": "(centres undefined)", "inhibition": "1.9% (inactive)"}, {"smiles": "COc1ccc2c3c([nH]c2c1)C(C)=NCC3", "inhibition": "-22.6% (inactive)"}, {"smiles": "CS(=O)(=O)Nc1ccc([N+](=O)[O-])cc1Oc1ccccc1", "inhibition": "0% (inactive)"}, {"smiles": "CCCC(C)(COC(N)=O)COC(=O)NC(C)C", "note": "(centres undefined)", "inhibition": "0.5% (inactive)"}, {"smiles": "c1cnc2c(c1)ccc1ncccc12", "inhibition": "-4.1% (inactive)"}, {"smiles": "CC12CN3CC(c4ccccc4)(CN(C1)C31CCCCC1)C2=O", "inhibition": "2.1% (inactive)"}, {"smiles": "C[C@H]1CCCC(=O)CCCCCc2cc(O)cc(O)c2C(=O)O1", "inhibition": "-0.4% (inactive)"}]}, {"target": "Botulinum neurotoxin type A (Clostridium botulinum) (UniProt P0DPI0)", "sequence (P0DPI0 whole entry, looked up)": "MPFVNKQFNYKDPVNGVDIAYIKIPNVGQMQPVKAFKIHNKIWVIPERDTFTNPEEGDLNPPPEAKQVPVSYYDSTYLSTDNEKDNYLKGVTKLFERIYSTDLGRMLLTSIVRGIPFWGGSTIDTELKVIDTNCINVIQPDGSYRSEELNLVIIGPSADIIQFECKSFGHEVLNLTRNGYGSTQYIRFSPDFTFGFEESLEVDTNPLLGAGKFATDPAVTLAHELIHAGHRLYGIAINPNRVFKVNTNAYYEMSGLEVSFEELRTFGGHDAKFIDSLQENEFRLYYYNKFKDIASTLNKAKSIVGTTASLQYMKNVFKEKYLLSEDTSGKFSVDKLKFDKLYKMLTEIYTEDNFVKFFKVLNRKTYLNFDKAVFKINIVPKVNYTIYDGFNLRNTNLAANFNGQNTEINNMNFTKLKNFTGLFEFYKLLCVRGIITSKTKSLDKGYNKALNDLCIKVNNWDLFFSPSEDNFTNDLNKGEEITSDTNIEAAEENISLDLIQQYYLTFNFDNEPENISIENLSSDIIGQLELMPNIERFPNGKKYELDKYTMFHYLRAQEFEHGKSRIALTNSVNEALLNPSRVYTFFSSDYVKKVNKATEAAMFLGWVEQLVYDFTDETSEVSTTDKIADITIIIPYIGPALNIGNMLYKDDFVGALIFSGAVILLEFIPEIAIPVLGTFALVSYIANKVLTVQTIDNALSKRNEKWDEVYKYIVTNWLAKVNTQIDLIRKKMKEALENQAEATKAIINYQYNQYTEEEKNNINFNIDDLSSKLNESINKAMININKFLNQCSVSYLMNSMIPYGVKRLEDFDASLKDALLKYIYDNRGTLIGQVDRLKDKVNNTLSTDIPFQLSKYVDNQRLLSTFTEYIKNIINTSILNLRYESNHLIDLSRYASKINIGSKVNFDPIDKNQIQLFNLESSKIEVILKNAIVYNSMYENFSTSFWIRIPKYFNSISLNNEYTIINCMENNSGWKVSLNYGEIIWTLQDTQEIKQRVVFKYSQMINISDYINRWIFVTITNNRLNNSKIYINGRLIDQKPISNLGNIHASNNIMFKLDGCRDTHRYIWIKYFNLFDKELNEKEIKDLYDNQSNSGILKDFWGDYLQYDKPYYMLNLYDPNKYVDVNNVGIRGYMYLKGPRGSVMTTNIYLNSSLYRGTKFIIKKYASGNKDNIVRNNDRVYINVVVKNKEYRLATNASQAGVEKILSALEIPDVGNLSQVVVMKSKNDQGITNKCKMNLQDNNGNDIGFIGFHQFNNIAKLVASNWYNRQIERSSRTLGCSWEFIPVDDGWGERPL", "test": "BoNT/A light chain protease inhibitors, biochemical, multiplex microsphere flow cytometry, validation set (AID 588460)", "conditions": "at 10 µM, stronger effect = higher value", "values": [{"smiles": "CC(CCc1ccccc1)NC(C)C(O)c1ccc(O)cc1", "note": "(centres undefined)", "inhibition": "-0.8% (inactive)"}, {"smiles": "NCCc1ccc(O)cc1", "inhibition": "0.3% (inactive)"}, {"smiles": "NC12CC3CC(CC(C3)C1)C2", "inhibition": "-0.6% (inactive)"}, {"smiles": "CC/C(=C\\C=C\\[C@@H]1C=C[C@@H]2CCC[C@H]2[C@@H]1C(=O)c1ccc[nH]1)[C@@H]1O[C@@H]([C@@H](C)C(=O)O)CC[C@@H]1C", "inhibition": "0.5% (inactive)"}, {"smiles": "Cc1c2ccncc2c(C)c2c1[nH]c1ccccc12", "inhibition": "2.8% (inactive)"}, {"smiles": "CCC(COC(=O)c1cc(OC)c(OC)c(OC)c1)(c1ccccc1)N(C)C", "note": "(centres undefined)", "inhibition": "-2.8% (inactive)"}, {"smiles": "Clc1ccc(COC(Cn2ccnc2)c2ccc(Cl)cc2Cl)c(Cl)c1", "note": "(centres undefined)", "inhibition": "-0.5% (inactive)"}, {"smiles": "COc1cc(/C=C2\\C(=O)NC(=O)N(c3ccccc3)C2=O)c([N+](=O)[O-])cc1OC", "inhibition": "-1.1% (inactive)"}, {"smiles": "Nc1ccc([As](=O)(O)O)cc1", "inhibition": "-1.7% (inactive)"}, {"smiles": "O=C1CSC2N1CCNC21CCCCC1", "note": "(centres undefined)", "inhibition": "1% (inactive)"}, {"smiles": "CC(=O)Nc1cc([As](=O)(O)O)ccc1O", "inhibition": "-1.3% (inactive)"}, {"smiles": "C[C@]12CCC(=O)C(O)=C1CC[C@@H]1[C@@H]2CC[C@]2(C)C(=O)CC[C@@H]12", "inhibition": "-1.4% (inactive)"}, {"smiles": "c1cc(-c2ccncc2)ccn1", "inhibition": "-1.9% (inactive)"}, {"smiles": "Cn1c(=O)c2[nH]cnc2n(C)c1=O", "inhibition": "-2% (inactive)"}, {"smiles": "C[C@]12CCC(=O)C=C1CC[C@@H]1[C@@H]2C(=O)C[C@]2(C)C(=O)CC[C@@H]12", "inhibition": "1% (inactive)"}, {"smiles": "CC(=O)OCC(=O)[C@@]12OC(C)(C)O[C@@H]1C[C@H]1[C@@H]3C[C@H](F)C4=CC(=O)C=C[C@]4(C)[C@@]3(F)[C@@H](O)C[C@@]12C", "inhibition": "-1.4% (inactive)"}, {"smiles": "CN1[C@@H]2CC[C@H]1CC(OC(=O)C1C=Nc3ccccc31)C2", "note": "(some centres undefined)", "inhibition": "-0.6% (inactive)"}, {"smiles": "CCCC(=O)OCC[N+](C)(C)C", "inhibition": "-2.9% (inactive)"}, {"smiles": "CC12CCC3C(CC=C4CC5(CCC43C)OCCO5)C1CCC2=O", "note": "(centres undefined)", "inhibition": "-0.8% (inactive)"}, {"smiles": "CC(N=C(NC#N)Nc1ccncc1)C(C)(C)C", "note": "(centres undefined)", "inhibition": "2.3% (inactive)"}, {"smiles": "CN1CCN2c3ccccc3Cc3ccccc3C2C1", "note": "(centres undefined)", "inhibition": "0.5% (inactive)"}, {"smiles": "Cc1nc2ccccc2c(=O)n1-c1ccc(C(=O)O)cc1", "inhibition": "-0.2% (inactive)"}, {"smiles": "Cc1cc(NS(=O)(=O)c2ccc(N)cc2)no1", "inhibition": "0.1% (inactive)"}, {"smiles": "c1ccc2c(c1)OCC(C1=NCCN1)O2", "note": "(centres undefined)", "inhibition": "0.1% (inactive)"}, {"smiles": "C[C@]12CC[C@@H]3c4ccc(O)c(O)c4CC[C@H]3[C@@H]1CC[C@@H]2O", "inhibition": "-0.1% (inactive)"}, {"smiles": "NCC(O)c1ccc(O)cc1", "note": "(centres undefined)", "inhibition": "1% (inactive)"}, {"smiles": "COc1ccc2c3c([nH]c2c1)C(C)=NCC3", "inhibition": "-5.4% (inactive)"}, {"smiles": "CS(=O)(=O)Nc1ccc([N+](=O)[O-])cc1Oc1ccccc1", "inhibition": "-0.9% (inactive)"}, {"smiles": "CCCC(C)(COC(N)=O)COC(=O)NC(C)C", "note": "(centres undefined)", "inhibition": "1.4% (inactive)"}, {"smiles": "c1cnc2c(c1)ccc1ncccc12", "inhibition": "-0.7% (inactive)"}, {"smiles": "CC12CN3CC(c4ccccc4)(CN(C1)C31CCCCC1)C2=O", "inhibition": "-0.1% (inactive)"}, {"smiles": "C[C@H]1CCCC(=O)CCCCCc2cc(O)cc(O)c2C(=O)O1", "inhibition": "-1.7% (inactive)"}]}]}
